# Source: PubChem BioAssay
# This is a sample that favours compounds with a hit; in the whole collection about 1.3% have one here.
# RPL19A-GFP yeast: RPL19A-GFP expression modulators in yeast, primary screen, cell-based, S. cerevisiae, multiplex flow cytometry, MLPCN; S. cerevisiae RPL19A-GFP strain, 3 h; active compounds read low; percent response vs DMSO, % at 10 µM; actives 0.3% (n = 330,000); AID 2025, 2009;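 active means percent response vs DMSO below 50%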;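 further: median channel GFP fluorescence of the barcoded RPL19A-GFP strain; lower means less RPL19A-GFP as with rapamycin TOR inhibition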
# Efflux pump mplx: inhibitors of Candida efflux pumps in yeast, primary screen, S. cerevisiae, Nile Red, multiplex; S. cerevisiae Candida pump triplex; actives 0.44% (n = 330,000); inhibition, % at 10 µM;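 active means plate passing quality check with inhibition over a set limit, or well fluorescence over plate mean plus 4 SD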;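 further: Nile Red retained in pooled yeast measured as flow cytometry median fluorescence; higher means more Nile Red kept so more efflux inhibition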
# LAP4 TOR yeast: modulators of LAP4-GFP expression in yeast, primary screen, S. cerevisiae, multiplex flow cytometry, MLPCN library | 3 h; median GFP as percent of DMSO wells | GFP response vs DMSO, % at 10 µM | actives 0.34% (n = 320,000);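 active means GFP response vs DMSO above a set limit, about the screen mean plus 3 SD, cut at about 150% in these data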
# CIT2-GFP yeast: modulators of CIT2-GFP expression in yeast, primary screen, S. cerevisiae, GFP fusion, multiplex flow cytometry, MLPCN library | AID 2029, 2009 | GFP response vs DMSO, % at 10 µM | S. cerevisiae CIT2-GFP strain, 3 h; 100 means same as DMSO wells | actives 0.065% (n = 320,000);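 active means GFP response relative to DMSO above a set limit, near the screen mean plus 3 SD, cut at about 150% in these data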;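 further: ratio of well median GFP fluorescence to mean of DMSO wells on the plate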
# AGP1 TOR yeast: modulators of AGP1-GFP expression in yeast TOR pathway, primary screen, cell-based, multiplex flow cytometry, S. cerevisiae, MLPCN library | actives 0.02% (n = 320,000) | GFP response vs DMSO, % at 10 µM | AID 2066, 2009 | 3 h; GFP as percent of DMSO wells;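 active means GFP response relative to DMSO above a set limit, near screen average plus 3 SD, cut at about 150% in these data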;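 further: median GFP channel fluorescence of the gated AGP1 strain per well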
# MEP2 TOR yeast: modulators of MEP2-GFP levels in yeast, primary screen, S. cerevisiae, multiplex flow cytometry, MLPCN library; S. cerevisiae MEP2-GFP strain, 3 h; 100% = DMSO control level; GFP response vs DMSO, % at 10 µM; actives 0.51% (n = 330,000); AID 2016, 2009;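 active means GFP response versus DMSO above a set limit, roughly screen mean plus 3 SD, cut at about 180% in these data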;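 further: median GFP fluorescence of the barcode-gated MEP2-GFP cells per well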
# Cmpd fluor yeast: compound fluorescence in yeast efflux pump counter-screen; fluorescence ratio to DMSO, % at 10 µM; S. cerevisiae AD/pABC3, flow cytometry; shares compounds with Efflux pump mplx; actives 4% (n = 1,700); AID 588517;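 active means fluorescence ratio to DMSO above its plate's cutoff, the plate mean ratio plus 5 SD, cut at about 210% in these data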;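 further: unstained yeast with no Nile Red so the signal is compound autofluorescence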
# CaMdr1 efflux inh: inhibitors of Candida albicans Mdr1 efflux, confirmation, flow cytometry, singleplex, Cherry Pick1 set. actives 1% (n = 1,700). AID 588518, 2011. inhibition, % at 10 µM. shares compounds with Efflux pump mplx. S. cerevisiae AD/CaMDR1, Nile Red efflux; in the data active means inhibition above about 26%;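 further: higher means more Nile Red retained so more efflux inhibition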
# CaCdr2 efflux inh: inhibitors of Candida albicans Cdr2 efflux pump, confirmation, S. cerevisiae AD/CaCDR2, flow cytometry, cherry pick 1, singleplex. shares compounds with Efflux pump mplx. Nile Red retention. actives 4% (n = 1,700). Nile Red retention ratio vs DMSO, % at 10 µM. AID 588520, 2011; in the data active means Nile Red retention ratio vs DMSO above about 190%;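 further: higher ratio means more blocking of Cdr2 efflux of the dye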
# Cdr1 pump inh: inhibitors of Candida albicans Cdr1 efflux pump, confirmation, S. cerevisiae AD/CaCDR1, flow cytometry, cherry pick 1, singleplex | shares compounds with Efflux pump mplx | Nile Red efflux | inhibition, % at 10 µM | actives 1% (n = 1,700) | AID 588522, 2011;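 active means inhibition above the screen-wide mean plus twice its standard deviation, cut at about 32% in these data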
# Hits are given with their value; i = inactive; nt = no result shown; [ ] = remark or other dose.
SMILES,RPL19A-GFP yeast,Efflux pump mplx,LAP4 TOR yeast,CIT2-GFP yeast,AGP1 TOR yeast,MEP2 TOR yeast,Cmpd fluor yeast,CaMdr1 efflux inh,CaCdr2 efflux inh,Cdr1 pump inh
CCOC(=O)C1C(=O)C=C(/C=C/c2ccc(N(C)C)cc2)CC1c1ccccc1 (configuration not stated),i,0.6,i,i,i,i,588,i,i,i
COc1ccc(S(=O)(=O)Nc2ccc(O)c(Sc3ncn[nH]3)c2)cc1,i,i,i,i,i,i,i,i,i,i
COc1ccc2c(c1)N(C)/C(=C/c1cccc[n+]1C)S2,i,1.1,i,i,i,i,i,i,i,i
Oc1c(N=NC(=S)Nc2ccccc2F)c2ccccc2n1Cc1ccccc1Cl,i,i,i,i,i,i,nt,nt,nt,nt
O=C(CCN=C1NS(=O)(=O)c2ccccc21)Nc1ccc(F)cc1Cl,i,i,i,i,i,i,nt,nt,nt,nt
CC(OC(=O)CN1C(=O)c2ccccc2C1=O)C(=O)N(C)c1ccccc1 (configuration not stated),i,i,i,i,i,i,nt,nt,nt,nt
CCN(CC(=O)NCc1cccs1)C(=O)c1cccc(S(=O)(=O)Nc2ccccc2Cl)c1,i,i,i,i,i,i,nt,nt,nt,nt
Cc1cccc(C(=O)NC(=S)Nc2ccc(Cc3ccncc3)cc2)c1,i,0.7,i,i,i,i,i,i,i,i
CC(C(=O)N1CCc2ccccc21)N1CCN(S(=O)(=O)c2ccc(C(F)(F)F)cc2)CC1 (configuration not stated),i,0.7,i,i,i,i,i,i,i,i
CC(C(=O)Nc1ccccc1C(=O)N1CCOCC1)N(c1ccc(Cl)cc1)S(C)(=O)=O (configuration not stated),i,0.7,i,i,i,i,i,i,i,i
O=C(Cc1cccs1)N1CCN=C1SCc1ccccc1Cl,i,1.0,i,i,i,i,i,i,i,i
COCO/C=C(\NC(C)=O)c1ccccc1,i,1.0,i,i,i,i,i,i,i,i
O=c1[nH]c(C2CCN(S(=O)(=O)c3ccc4c(c3)OCCO4)CC2)nc2c1nnn2Cc1ccc(F)cc1,i,i,i,i,i,i,i,i,i,i
Cn1c(SCC(=O)N/N=C/c2ccc([N+](=O)[O-])s2)nnc1-c1ccc(Cl)cc1,i,16,i,i,i,i,i,i,i,i
COc1ccccc1C1CCN(Cc2c(C)[nH]c3ccccc23)CC1,i,0.9,152,i,i,201,i,i,i,i
COC(=O)C(Cc1ccccc1)NC(=O)CCNC(=O)c1ccco1 (configuration not stated),i,0.8,i,i,i,i,i,i,i,i
C/C(=N/NS(=O)(=O)c1ccc(Br)cc1)c1ccc(NC(=O)c2ccc(C)o2)cc1,i,i,i,i,i,i,nt,nt,nt,nt
CN(Cc1ccccc1)S(=O)(=O)c1ccccc1Br,nt,i,nt,nt,nt,nt,nt,nt,nt,nt
Cc1cc(OCc2cc(C(=O)N(C)Cc3ccccn3)no2)cc(C)c1Cl,i,i,i,i,i,i,i,i,i,i
O=C(NCCCN1CCOCC1)Nc1ccc(Cc2ccc(NC(=O)NCCCN3CCOCC3)cc2)cc1,i,6.8,i,i,i,i,i,i,i,i
COc1ccc(/C=c2\s/c(=C/C(=O)c3ccc(C)cc3)[nH]c2=O)c(OC)c1,i,19,i,i,i,i,i,i,i,i
CC(C)(C)CN1C(N)=NC[C@@H]1Cc1ccc(O)cc1,i,i,i,i,i,i,i,i,i,i
COc1ccc(NS(=O)(=O)c2cc(NC(=O)c3cccnc3Cl)ccc2N2CCCC2)cc1,i,0.5,i,i,i,i,i,i,i,i
COc1cc(/C=C(\C#N)c2ccccn2)ccc1OCc1ccccc1,i,i,i,i,i,i,nt,nt,nt,nt
CC(=O)c1ccc(OCc2cc(C(=O)N(C)Cc3ccccn3)no2)cc1,i,i,i,i,i,i,nt,nt,nt,nt
SMILES,RPL19A-GFP yeast,Efflux pump mplx,LAP4 TOR yeast,CIT2-GFP yeast,AGP1 TOR yeast,MEP2 TOR yeast,Cmpd fluor yeast,CaMdr1 efflux inh,CaCdr2 efflux inh,Cdr1 pump inh
Cc1noc(C)c1CSCC(=O)Nc1ccccc1N1CCCCC1,i,i,i,i,i,i,nt,nt,nt,nt
COc1ccc(NS(=O)(=O)c2cn(C)cn2)cc1,i,i,i,i,i,i,nt,nt,nt,nt
CC(=O)Nc1sc2c(c1C(c1ccc(F)cc1)N1CCOCC1)CCCC2 (configuration not stated),i,i,i,i,i,i,nt,nt,nt,nt
COc1ccccc1CNC(=O)OCc1nccnc1C(=O)Nc1ccc(Br)cn1,i,i,i,i,i,i,nt,nt,nt,nt
CCC(=O)Nc1cccc(C(=O)N(Cc2ccccc2)Cc2ccccc2)c1,i,i,i,i,i,i,nt,nt,nt,nt
COC(=O)c1cc(S(=O)(=O)Nc2cc(S(=O)(=O)N(C)C)ccc2C)oc1C,i,i,nt,nt,nt,i,nt,nt,nt,nt
CCOc1cc2[nH]c(=S)n(CCC(=O)NCc3ccc(OC)cc3)c(=O)c2cc1OCC,i,0.4,i,i,i,i,i,i,i,i
COc1cc(NC(=O)c2ccc(Cl)cc2)c2ncccc2c1,i,i,i,i,i,i,nt,nt,nt,nt
O=C(c1c[nH]c2ccccc12)C(Cl)c1ccccc1 (configuration not stated),i,i,i,i,i,i,nt,nt,nt,nt
COc1ccc(S(=O)(=O)Nc2ccc(F)cc2F)cc1C(=O)N1CCOCC1,i,i,i,i,i,i,nt,nt,nt,nt
CCOC(=O)C1=C(C)Nc2sc(C(=O)c3ccc(OC)cc3)c(N)c2C1c1ccc(C(=O)OC)cc1 (configuration not stated),i,11,i,i,i,i,i,i,i,i
Cn1c(N2CCN(C(c3ccccc3)c3ccccc3)CC2)nc2ccccc21,i,0.5,i,i,i,i,i,i,i,i
COc1ccc(CNC(=O)C(=O)NCC2OCCN2S(=O)(=O)c2ccc(C)cc2)cc1 (configuration not stated),i,i,i,i,i,i,i,i,i,i
BrC(=C\c1ccccc1)/C=N/Nc1nc2ccccc2[nH]1,i,2.5,i,i,i,i,i,i,i,i
COc1cc2c(cc1OC)C(c1cc(OC)c(OC)c(OC)c1)NCC2 (configuration not stated),i,0.6,i,i,i,i,i,i,i,i
